Hit rate of the full screen: of about 2,300 compounds, about 1,000 (43%) were called active. How the calls were made is not given here. The set was probably picked from earlier hits. Some of the results follow. Entries that show only a call come without a potency. Potency and affinity values are given separately.
Test: PhoP regulon inhibitor project modified counter assay, GFP fluorescence readout, dose response (AID 1985)
Settings: S. Typhi, 4 h; series mostly up to 150 µM
For `c1csc(-n2nc3ccccc3n2)c1`, the outcome was “inactive”.
In the case of `CC1Cc2ccccc2N1C(=O)CN1C(=O)C(=O)N(Cc2ccccc2)C1=O` (stereo not drawn), the outcome is reported as “inactive”.
For `CC(C)(C)SCCNC(=O)c1ccccc1`, the outcome was “inactive”.
For `CCOc1ccc(-c2c[n+]3c(n2-c2ccccc2)CCCCC3)cc1`, the outcome was “inactive”.
In the case of `COCCCNc1c2c(nc3nnnn13)CCCC2`, the outcome is reported as “inactive”.
For `CC(C)(C)c1ccc(OCCNC(=S)Nc2ccccc2)cc1`, the outcome was “inactive”.
In the case of `O=C(NCCCNc1ccnc2cc(Cl)ccc12)c1ccccc1F`, the outcome is reported as “inactive”.
For `C#CCOC(=O)c1ccccc1C(=O)OCC#C`, the outcome was “inactive”.
For `C=CCNc1nc(-c2ccccc2)nc(-n2ccnc2)n1`, the outcome was “inactive”.
For `O=C(CSc1nc2ccccc2o1)c1cc2ccccc2oc1=O`, the outcome was “inactive”.
For `CC(Sc1nc2ccccc2o1)C(=O)O` (stereo not drawn), the outcome was “inactive”.
In the case of `CN(CCO)CC(O)Cn1cnc2c1c(=O)n(C)c(=O)n2C` (stereo not drawn) (tested in a mixture with another compound), the outcome is reported as “inactive”.
For `Cc1ccc(N2CC(C(=O)OCc3ccccc3F)CC2=O)cc1` (stereo not drawn), the outcome was “inactive”.
For `Cc1cc2oc(=O)cc(CN3CCN(C/C=C/c4ccccc4)CC3)c2cc1O`, the outcome was “inactive”.
In the case of `O=C(O)/C=C/c1cn(-c2ccccc2)nc1-c1cc2ccccc2oc1=O`, the outcome is reported as “inactive”.
With `Oc1c(Br)cc(Br)cc1Oc1ccc(Br)cc1Br` the outcome was “inactive”.
For `Cc1cccc(N/N=C/c2ccc(O)c(O)c2O)c1`, the outcome was “inactive”.
With `Oc1c(Br)cc(Br)cc1C=Nc1cccc2ncccc12` the outcome was “inactive”.
For `Cc1cc(C)nc(NS(=O)(=O)c2ccc(N3C(=O)C4CC=C(Cl)CC4C3=O)cc2)n1` (stereo not drawn), the outcome was “inactive”.
In the case of `Cc1cc(C)cc(NC(=O)C(Sc2nnc(C)c(=O)[nH]2)c2ccccc2)c1` (stereo not drawn), the outcome is reported as “inactive”.
With `Cc1c(C)n(C)c2ccc(C(=O)NCc3cccs3)cc12` the outcome was “inactive”.
With `Cc1cccc2cc(C(c3nnnn3Cc3ccccc3)N3CCN(C)CC3)c(=O)[nH]c12` (stereo not drawn) the outcome was “inactive”.
In the case of `CCN(CC)C(=O)CNC(=O)Cc1ccc(Cl)cc1`, the outcome is reported as “inactive”.
With `CCCCc1ccc2[nH]cc(CCN)c2c1` the outcome was “inactive”.
With `S=C1SCN(Cc2cccnc2)CN1Cc1cccnc1` the outcome was “inactive”.
With `Cc1nc2nc(COc3ccccc3)nn2c(C)c1Cl` the outcome was “inactive”.
With `CC(=O)Nc1cccc(NS(=O)(=O)Cc2ccc(Cl)cc2)c1` the outcome was “inactive”.
With `O=C(Nc1ccc(N2CCOCC2)c(Cl)c1)c1ccccc1F` the outcome was “inactive”.
In the case of `Cc1cc2oc(C(=O)NCc3ccncc3)c(C)c2cc1C`, the outcome is reported as “inactive”.
For `O=C(Nc1ccc(Nc2ccncc2)cc1)c1ccc([N+](=O)[O-])cc1`, the outcome was “inactive”.
For `COc1ccc2c(c1)CC1(CN2C)C(=O)NC(=O)N(CCc2ccccc2)C1=O` (stereo not drawn), the outcome was “inactive”.
For `Cc1ccc(C(=O)O)cc1N=Cc1cc(Br)cc(Br)c1O`, the outcome was “inactive”.
For `Nc1ccc(S(=O)(=O)c2ccc(N)cc2)cc1`, the outcome was “inactive”.
For `O=C(N/N=C/c1cccnc1)c1cccc(Cl)c1`, the outcome was “inactive”.
In the case of `Nc1nonc1-n1nnc(C(=O)N/N=C/c2ccccc2O)c1CN1CCCC1`, the outcome is reported as “inactive”.
For `Nc1cc(=O)[nH]c(=S)n1-c1cccc(C(F)(F)F)c1`, the outcome was “inactive”.
With `O=C1c2[nH]nc(-c3ccccc3O)c2C(c2ccc(F)cc2)N1CC1CCCO1` (stereo not drawn) the outcome was “inactive”.
For `C=CCNC(=O)NC(=O)COC(=O)/C(C#N)=C/c1ccc(OC)cc1`, the outcome was “inactive”.
With `N#CCCn1ncc2ccccc21` the outcome was “inactive”.
In the case of `Cc1c(C)c2ccc(OC(C)C(=O)N[C@@H](Cc3c[nH]c4ccccc34)C(=O)O)c(C)c2oc1=O` (stereo partly drawn), the outcome is reported as “inactive”.
With `COc1ccc(/C=N/NC(=O)c2cccnc2)cc1` the outcome was “inactive”.
In the case of `CCN(CC)Cc1c(C(=O)N/N=C/c2cccc3ccccc23)nnn1-c1nonc1N`, the outcome is reported as “inactive”.
With `Cc1ccc(N=Cc2cc(Br)cc(Cl)c2O)cc1` the outcome was “inactive”.
For `Cc1cc(C(=O)Cn2cncn2)c(C)n1CCc1ccc(F)cc1`, the outcome was “inactive”.
For `O=C(CCN1CCOCC1)Nc1ccccc1`, the outcome was “inactive”.
For `COc1ccc(Cl)cc1NC(=O)CCN1CCOCC1`, the outcome was “inactive”.
For `CCCNC(=O)COc1ncnc2sc(C)c(C)c12`, the outcome was “inactive”.
With `Cc1cc(C)cc(N(C(=O)CNC(=O)c2cccs2)C(C(=O)NC2CCCC2)c2cccnc2)c1` (stereo not drawn) the outcome was “inactive”.
For `Cc1c(C2(O)C(=O)Nc3ccc(F)cc32)c(=O)n(-c2ccccc2)n1C` (stereo not drawn), the outcome was “inactive”.
For `C=CCOC(=O)C1=C(C)NC2(O)c3ccccc3C(=O)C12O` (stereo not drawn), the outcome was “inactive”.
In the case of `N#C/C(=C\c1ccc(O)c(O)c1)C(=O)NCc1ccccc1`, the outcome is reported as “inactive”.
With `Cc1c(C)n(C)c2ccc(C(=O)NCCCN3CCCC3)cc12` the outcome was “inactive”.
In the case of `CC1CCN(CCCCOc2ccc(Cl)cc2)CC1`, the outcome is reported as “inactive”.
For `CCc1nn(CCCN2CCN(c3cccc(Cl)c3)CC2)c(=O)n1CCOc1ccccc1`, the outcome was “inactive”.
In the case of `Cn1c(CN2CCCC2)nc2cc(NC(=O)COc3ccc(Cl)cc3)ccc21`, the outcome is reported as “inactive”.
With `Cc1ccc(-c2nnc3sc(-c4ccncc4)nn23)cc1` the outcome was “inactive”.
With `COc1ccc(C2C(C(=O)N3CCC4(CC3)OCCO4)CC(=O)N2c2ccc(OC)cc2)cc1` (stereo not drawn) the outcome was “inactive”.
In the case of `O=C(c1ccc2c(c1)[nH]c(=S)n1c3ccccc3nc21)N1CCN(c2cccc(Cl)c2)CC1`, the outcome is reported as “inactive”.
For `COc1cc(NS(=O)(=O)c2ccc(NC(=S)Nc3ccccc3)cc2)nc(OC)n1`, the outcome was “inactive”.
In the case of `O=S(=O)(Nc1ncccn1)c1ccc(NC(=S)Nc2ccccc2Cl)cc1`, the outcome is reported as “inactive”.
With `Cc1ccc(C)c(SCC(=O)Nc2ccc(S(=O)(=O)Nc3ncccn3)cc2)c1` the outcome was “inactive”.
For `CCNC(=S)Nc1cccc(S(=O)(=O)Nc2ccccc2OC)c1`, the outcome was “inactive”.
For `COC(=O)Cc1ccc(NC(=S)NCc2ccc(Cl)cc2)cc1`, the outcome was “inactive”.
For `NC(N)=NC(N)=Nc1cccc2ccccc12`, the outcome was “inactive”.
In the case of `CCNC(=O)c1ccc(C2SCC(=O)N2CCc2ccccc2)cc1` (stereo not drawn), the outcome is reported as “inactive”.
In the case of `COc1cccc(NC(=O)COC(=O)Cc2ccccc2[N+](=O)[O-])c1`, the outcome is reported as “inactive”.
For `COc1ccc(NC(=O)CN(C)S(=O)(=O)c2ccc(Cl)cc2)cc1Cl`, the outcome was “inactive”.
For `Oc1ccccc1N=Cc1c(O)ccc2oc3c(c12)CCCC3`, the outcome was “inactive”.
In the case of `CC(=O)NCc1ccc(C(=O)CSc2nnc(-c3ccncc3)n2Cc2ccccc2)o1`, the outcome is reported as “inactive”.
In the case of `Cc1[nH]c2ccccc2c1/C=N/Nc1nc2ccccc2[nH]1`, the outcome is reported as “inactive”.
In the case of `O=C(CN(CCc1ccccc1)C(=O)CNS(=O)(=O)c1ccc(F)cc1)NCC1CCCO1` (stereo not drawn), the outcome is reported as “inactive”.
For `COc1ccc(/C=N/NC(=O)c2ccc3c(c2)OCO3)cc1`, the outcome was “inactive”.
In the case of `OCn1ncn(-c2ccccc2)c1=S`, the outcome is reported as “inactive”.

— PubChem BioAssay AID1985 (Southern Research Specialized Biocontainment Screening …, 2009)
